This note sets out measurements from PubChem BioAssay AID1974 (The Scripps Research Institute Molecular Screening Center, 2009).

Screen size: about 300,000 compounds; about 3,200 (1.1%) were called active. The sample as a whole holds a higher share of actives than the screen did. Values without a mark were called inactive.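 How the source made its calls: active means inhibition above the campaign mean inhibition plus 3 SD (cut at about 35% in these data); inactive means the rest.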

In the assay the target is Glutathione S-transferase omega-1 (Homo sapiens) (UniProt P78417). The experiment in a line: human GSTO1 enzyme inhibition – biochemical, fluorescence polarization, counter-screen for RBBP9 inhibitor project, primary screen (AID 1974).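 Further: 0% = GSTO1-1 with DMSO and 100% = wells lacking GSTO1-1 enzyme.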 Particulars: recombinant GSTO1, activity-based probe fluorescence polarization; at 5.96 µM; stronger effect = higher value.
Glutathione S-transferase omega-1 (Homo sapiens), sequence (P78417 whole entry, looked up): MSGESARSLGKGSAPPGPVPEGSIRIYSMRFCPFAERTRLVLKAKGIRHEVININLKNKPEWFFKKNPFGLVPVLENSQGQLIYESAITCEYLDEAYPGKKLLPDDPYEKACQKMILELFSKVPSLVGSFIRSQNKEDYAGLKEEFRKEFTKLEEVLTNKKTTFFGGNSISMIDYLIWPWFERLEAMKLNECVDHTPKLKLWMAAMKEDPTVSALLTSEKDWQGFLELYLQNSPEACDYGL
Turning to `CN(C(=O)COC(=O)c1nc(Cl)ccc1Cl)C1CCS(=O)(=O)C1` (centres undefined), the inhibition was 3.97%.
With `COc1ccc(Cc2nnc(SCC(=O)N(c3ccccc3)C(C)C)n(N)c2=O)cc1` the figure was -0.68%; with `O=c1[nH]c2ccccc2n2c(-c3ccccc3)nnc12`, 69.1% (active); with `O=C(CCN1C(=O)c2ccccc2C1=O)NCCN1CCOCC1`, 6.46%.
With `Nc1ccc2nc3c(=O)[nH]c(=S)[nH]c3nc2c1` the figure was 53.3% (active).
With `[O-][n+]1ccc(OCc2ccccc2)cc1` the figure was 10.9%; with `CCOC(=O)c1ccccc1C(=O)N1CCOCCOCCOCC1`, 0.47%; with `CCN(CC(=O)Nc1c(F)cccc1F)C(=O)C1CCC1`, 0.37%.
`O=C(OCC1OC(Oc2ccc(O)cc2)C(O)C(O)C1O)c1ccccc1` (centres undefined): the inhibition is -6.08%.
With `COC(=O)CCCC1=CC2=CC(=O)C(C)(OC(=O)c3cccs3)C(=O)C2=CN1CC1CC1` (centres undefined) the figure was 43.3% (active); with `O=C(N/N=C/c1c[nH]c2ccccc12)c1ccccc1O`, -1.35%; with `CN(C)CCn1c2c(c(SCC(=O)NCc3ccccc3)nc1=O)CCC2`, 0.7%.
The result for `CCC(C)CCN1CCN=C1N(C)C` (centres undefined) reads 0.8%.
With `COC(=O)c1ccc(CSc2nncn2C)cc1` the figure was -6.04%; with `Oc1c(C=Nc2cccc3nsnc23)ccc2ccccc12`, 64.1% (active); with `C#CCOCCOCCOCCNc1nc(N2CCN(C(=O)Cn3cc(CCCCN)nn3)CC2)nc(N2CCN(C(=O)[C@H](CCCCN)n3cc(CCC(=O)O)nn3)CC2)n1`, 6.12%.
For `CCN(C(=O)CSc1nnc(-c2ccc(OC(F)F)cc2)n1N)C1CCS(=O)(=O)C1` (centres undefined), the inhibition was -5.72%.
The result for `O=C(NNc1ccccn1)c1ccc(Cl)nc1` reads 12.7%; that for `Cc1ccc(SCc2cc(=O)[nH]c(N3CCCCC3)n2)cc1`, -1.38%; that for `Cc1ccc(S(=O)(=O)N2[C@@H](c3ccccc3F)C(C(=O)O)=CC[C@H]2c2ccc(Cl)cc2)cc1`, -60.4%.
Take `Cc1ccc([C@@H]2CC=C(C(=O)O)[C@H](c3cccc(Cl)c3)N2S(=O)(=O)c2ccc(C)cc2)cc1`: the inhibition was -107%.
The result for `Cc1cc(C)cc(NC(=O)COc2coc(CN3CCN(c4ccccc4)CC3)cc2=O)c1` reads -4.3%.
With `O=S(=O)(Nc1ccc(O)c2ccccc12)c1ccc(OC(F)(F)F)cc1` the figure was 67.3% (active); with `Cc1nc2nc(C)c(CCC(=O)N3CCN(c4ccccc4)CC3)c(C)n2n1`, 8.27%; with `CCn1c(SCC(=O)N/N=C/c2ccncc2)nc2ccccc21`, -0.27%.
With `CCc1nnc(NC(=O)CSc2nnc(Cc3ccccc3)n2-c2ccc(OC)cc2)s1` the figure was -0.09%; with `Cc1ccc(SCC2=NNC(=O)C2)cc1`, 42.2% (active); with `Cc1ccc2nc(NC(=O)CSc3nc(=O)n(CCCN(C)C)c4c3CCC4)sc2c1`, -12.3%.
For `Cc1c(CC(=O)N2CCN(C(=O)C3COc4ccccc4O3)CC2)c(=O)oc2c(O)c(O)ccc12` (centres undefined), the inhibition is 45.1% (active).
With `OCC[C@H]1C[C@H](O)[C@@H](O)[C@]2(CCc3ccccc3O2)O1` the figure was 3.69%; with `CCOC(=O)c1cnc(-c2ccccc2)nc1Oc1ccc(C)cc1`, 2.24%; with `Cc1cc(OCC(=O)N(C)c2c(N)n(Cc3ccccc3)c(=O)[nH]c2=O)c(C(C)C)cc1Cl`, 0.25%.
With `Cc1nn(-c2ccccc2)c(C)c1NC(=O)COc1ccc(Cl)cc1Cl`, the inhibition was 8.17%.
Consider `CC(OC(=O)CNC(=O)c1cccc(F)c1)C(=O)NC1CCCCC1C` (centres undefined), for which the inhibition was 3.44%.
With `Cc1ccc(S(=O)(=O)CC(=O)Nc2sc(C)c(C)c2C(N)=O)cc1` the figure was 0.44%; with `C=CCOc1c(Br)cc(/C=N\n2nnnc2N)cc1OC`, 0.64%; with `c1ccc(CSc2nnc(-c3ccco3)c(-c3ccco3)n2)cc1`, 59.8% (active).
`COc1ccc(N(C(=O)c2cccnc2)S(=O)(=O)c2ccc(OC)c(OC)c2)cc1`: the inhibition was 8.53%.
With `O=C(CCCn1c(SCC(=O)c2ccc(F)cc2)nc2ccccc2c1=O)NCc1ccco1` the figure was 5.62%.
The result for `Cc1nn(-c2ccccc2)c(C)c1NC(=O)CCl` reads 82.7% (active); that for `COc1cccc(NC(C)=[N+](C)CCNS(=O)(=O)c2ccc(Cl)cc2)c1`, 8.66%.
On to `C=CCNC(=O)c1cc(-c2ccccc2O)on1`, for which the inhibition is 3.47%.
With `CCC(C)c1ccccc1N1CC(C(=O)N2CCN(S(=O)(=O)c3ccc(F)cc3)CC2)CC1=O` (centres undefined) the figure was 2.71%; with `CC(C)(C)c1ccc(C(=O)NCc2ccco2)cc1`, -7.66%.
As to `COc1ccc2cc(S(=O)(=O)Nc3ccccn3)ccc2c1`, the inhibition was 2.15%.
The result for `Cc1onc(C(=O)NN)c1-c1csc(COc2ccccc2)n1` reads 10.4%.
The result for `Cc1ccc(/C=N/NC(=O)CN2CCN(Cc3ccccc3)CC2)s1` reads -7.48%; that for `CCC1(CC)C(=O)C2=C3C1[C@H](C(=O)OC)C=C(C(=O)OC)C[C@H]3[C@H]1C(=O)N(Cc3ccccc3)C(=O)[C@H]1[C@H]2C` (some centres undefined), 1.43%; that for `O=C(N/N=C/c1c(Cl)[nH]c2ccccc12)c1sc2ccccc2c1Cl`, -18.9%.
The result for `Cc1cc(=O)[nH]c(SCc2ccc(Cl)cc2)n1` reads -4.37%.
Regarding `Cc1ccccc1NC(=O)COc1cccc2c1CCNC2=O`, the inhibition was 0.64%.
With `O=C(O)c1cccc(NC(=S)N/N=C/c2c[nH]c3ccccc23)c1` the figure was 48.7% (active); with `CCCNC(=O)c1onc(CSc2ccc(F)cc2)c1C(=O)NC(C)C`, -6.69%.
With `COC(=O)CCCC1=CC2=CC(=O)C(C)(OC(=O)c3cccs3)C(=O)C2=CN1CC(C)C` (centres undefined) the figure was 19.4%.
With `O=C(Nc1ccc(S(=O)(=O)Nc2nccs2)cc1)c1cc(-c2ccncc2)nc2ccccc12` the figure was 44.3% (active); with `CCCCn1c(N)c(N(CC(C)C)C(=O)c2cnc(C)cn2)c(=O)[nH]c1=O`, -0.67%.
With `CCN(CC(=O)Nc1ccccc1C(F)(F)F)C(=O)CSCc1c(C)noc1C`, the inhibition was -6.06%.
The result for `O=c1c(/C=N/O)coc2ccc(Cl)cc12` reads 38.5% (active); that for `CC(C)c1ccc(S(=O)(=O)N2CCN(C(=O)CN3C(=O)NC(C)(c4ccccc4)C3=O)CC2)cc1` (centres undefined), 4.89%.
Take `CCn1c(SC(C)C(=O)Nc2ccc(N3CCOCC3)cc2)nnc1-c1ccco1` (centres undefined): the inhibition was -7.32%.
With `CC(C)(C)c1ccc(C(=O)NCCn2c(N)c(C#N)c3nc4ccccc4nc32)cc1` the figure was 6.36%; with `CCOC(=O)c1c(-c2ccc(C)cc2)csc1/N=C(\C)C1=C(O)c2ccccc2C1=O`, 7.75%.
Regarding `CC1=C(N2CCN(c3ncccn3)CC2)CCC1=O`, the inhibition was -2.06%.
Take `COc1ccc(NC(=O)CN(C)C(=O)c2cccc(S(=O)(=O)N3CCN(c4ccccc4)CC3)c2)cc1`: the inhibition is 0.96%.
With `O=C(O)c1[nH]c2ccccc2c1C(c1cccc(O)c1)c1c(C(=O)O)[nH]c2ccccc12` the figure was 50.4% (active).
With `CCOc1c(Br)cc(/C=C2\C(=O)N(CCC#N)N=C2C)cc1OC` the figure was 39.6% (active).
Consider `CCOC(=O)N1CCN(C(=O)COc2ccc3oc4c(c3c2)CCCC4)CC1`, for which the inhibition is -0.52%.
With `COc1ccc2c(c1)SC(C)CC2=O` (centres undefined), the inhibition was -1.85%.
The result for `CCN(C(=O)CSc1ncnc2c1cnn2-c1ccccc1)C1CCS(=O)(=O)C1` (centres undefined) reads -42.3%; that for `CC/C(=N/Nc1ccccc1)c1cnnc(SC)n1`, 46.9% (active).
The result for `COc1cccc(N2CC(NS(=O)(=O)c3cccs3)CC2=O)c1` (centres undefined) reads 7.08%; that for `COc1ccc(-c2cc(=O)c3c(O)cc(O[C@@H]4O[C@H](CO[C@@H]5O[C@@H](C)[C@H](O)[C@@H](O)[C@H]5O)[C@@H](O)[C@H](O)[C@H]4O)cc3o2)cc1O`, 6.25%.
The result for `CCc1cccc(NC(=O)CCC(=O)O)c1` reads 1.54%; that for `O=[N+]([O-])C(=c1ccc2c(c1)N1C3=C(CCCC3)CC3CCCCC31N=2)[N+](=O)[O-]` (centres undefined), 35.2% (active).
As to `CN1C(C(=O)NCc2ccco2)CC2Cn3c(nc4ccccc43)C21` (centres undefined), the inhibition is 6.49%.
The result for `COc1ccc(C(C(=O)NC2CCCCC2)N(C(=O)CCl)c2ccccc2Cl)cc1` (centres undefined) reads 38.1% (active).
The result for `CCCOc1ccc(/C=N/NC(=O)C2CC2)c(OCCC)c1` reads 5.8%; that for `COc1ccc(C=Nc2cccc3ncccc23)cc1`, 6.91%.
The result for `CCN(CC(=O)Nc1c(F)cccc1F)C(=O)CN1c2cccc3cccc(c23)S1(=O)=O` reads 0.89%; that for `CC(C)(C)n1cnnc1Sc1ccc([N+](=O)[O-])cn1`, 39.1% (active).
On to `CCOc1ccc(NC(=O)CCC(=O)N/N=C/c2ccc([N+](=O)[O-])s2)cc1`, for which the inhibition was 5.9%.
For `C#CCOCCOCCOCCNc1nc(N2CCN(C(=O)CCCCCCCCCCNC(=O)[C@H](CCCCN)n3cc(C)nn3)CC2)nc(N2CCN(C(=O)CCCCCCCCCCNC(=O)[C@H](CO)n3cc(CCCSC)nn3)CC2)n1`, the inhibition is 4.17%.
Turning to `COc1cc(/C=N/NC(=O)c2cc(C)n(-c3ccc(F)cc3)c2C)cc(OC)c1O`, the inhibition is 35.7% (active).
Take `COCCCN(C(=O)CSCc1ccc(C)cc1)c1c(N)n(Cc2ccccc2)c(=O)[nH]c1=O`: the inhibition is -12.2%.
The result for `Clc1ccc(N/N=C/c2cccs2)nn1` reads 6.83%.
On to `CC(NC(=O)COC(=O)c1cc(=O)[nH]c2ccccc12)c1ccccc1` (centres undefined), for which the inhibition was -7.45%.
The result for `CC(C)CCN1CCN=C1N(C)C` reads -2.91%; that for `Cc1ccc2c(c1)N(CC(=O)NCC1CCCO1)C(=O)CO2` (centres undefined), -3.07%; that for `O=S(=O)(NCCS(=O)(=O)N1CCN(c2ccccc2)CC1)c1ccc(F)cc1`, -12.9%.
